Laboratory results taken from PubChem BioAssay (NCI).
The panel holds about 83,000 compounds, 20% with a hit somewhere; the sample as a whole holds those more often.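 Cells were grown in 96-well plates and exposed to the test compound at a single concentration for 48 hours; results are reported as percent growth, with values below 10 considered active.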

How the values were obtained:
Assay in all cases: NCI-60 one-dose screen, 48 h (100 = growth as untreated, 0 = no growth, -100 = all killed)
HCT-15 colon = conditions: 10 µM
HT29 colon = conditions: 10 µM
SNB-75 CNS = conditions: 10 µM
SNB-19 CNS = conditions: 10 µM
U251 CNS = conditions: 10 µM
PC-3 prostate = conditions: 10 µM
SK-MEL-5 melanoma = conditions: 10 µM
UACC-62 melanoma = conditions: 10 µM unless noted
LOX IMVI melanoma = conditions: 10 µM
SK-MEL-28 melanoma = conditions: 10 µM

Measured: growth

O=C1c2ccccc2C(=O)N1OCc1ccccc1
inactive: HCT-15 colon 109% | HT29 colon 103% | SNB-75 CNS 83.6% | SNB-19 CNS 112% | U251 CNS 113% | PC-3 prostate 77.7% | SK-MEL-5 melanoma 110% | UACC-62 melanoma 108% | LOX IMVI melanoma 109% | SK-MEL-28 melanoma 113%

CCOC(=O)CSc1c([N+](=O)[O-])ncn1C
inactive: HCT-15 colon 93.7% | HT29 colon 104% | SNB-75 CNS 98.4% | SNB-19 CNS 99.6% | U251 CNS 97.9% | PC-3 prostate 106% | SK-MEL-5 melanoma 96.2% | UACC-62 melanoma 97.8% | LOX IMVI melanoma 97.7% | SK-MEL-28 melanoma 92.6%

CC(C)C(C#N)(C(C)C)C(C)C
inactive: HCT-15 colon 104% | HT29 colon 105% | SNB-75 CNS 98.6% | SNB-19 CNS 108% | U251 CNS 102% | PC-3 prostate 92.7% | SK-MEL-5 melanoma 101% | UACC-62 melanoma 102% | LOX IMVI melanoma 112% | SK-MEL-28 melanoma 109%

CCC(C)(O)c1ccc(C)cc1 (stereo not given)
inactive: HCT-15 colon 107% | HT29 colon 107% | SNB-75 CNS 91.7% | SNB-19 CNS 97.8% | U251 CNS 105% | PC-3 prostate 99.6% | SK-MEL-5 melanoma 98.5% | UACC-62 melanoma 102% | LOX IMVI melanoma 106% | SK-MEL-28 melanoma 104%

CC(C)COC(=O)COC(=O)OCCOCCOC(=O)OCC(=O)OCC(C)C
inactive: HCT-15 colon 104% | HT29 colon 101% | SNB-75 CNS 102% | SNB-19 CNS 101% | U251 CNS 94.9% | PC-3 prostate 94.8% | SK-MEL-5 melanoma 101% | UACC-62 melanoma 97.6% | LOX IMVI melanoma 106% | SK-MEL-28 melanoma 107%

CCCCCCCCOC(=O)c1ccccn1
inactive: HCT-15 colon 97.3% | HT29 colon 96.2% | SNB-75 CNS 84.4% | SNB-19 CNS 105% | U251 CNS 110% | PC-3 prostate 97.4% | SK-MEL-5 melanoma 104% | UACC-62 melanoma 99.4% | LOX IMVI melanoma 91.7% | SK-MEL-28 melanoma 107%

Cc1cccc([N+](=O)[O-])c1Cl
inactive: HCT-15 colon 99.6% | HT29 colon 112% | SNB-75 CNS 95.2% | SNB-19 CNS 106% | U251 CNS 102% | PC-3 prostate 102% | SK-MEL-5 melanoma 98.8% | UACC-62 melanoma 105% | LOX IMVI melanoma 101% | SK-MEL-28 melanoma 107%

OCC1OC(OC2C(O)C(CO)OC2(CO)OC2OC(CO)C(O)C(O)C2O)C(O)C(O)C1O (stereo not given)
inactive: HCT-15 colon 107% | HT29 colon 102% | SNB-75 CNS 86.1% | SNB-19 CNS 102% | U251 CNS 109% | PC-3 prostate 98.5% | SK-MEL-5 melanoma 109% | UACC-62 melanoma 107% | LOX IMVI melanoma 93.1% | SK-MEL-28 melanoma 106%

Nc1ccc(CC(=O)O)c(N)c1
inactive: HCT-15 colon 106% | HT29 colon 107% | SNB-75 CNS 93.1% | SNB-19 CNS 97% | U251 CNS 101% | PC-3 prostate 101% | SK-MEL-5 melanoma 99.2% | UACC-62 melanoma 93.3% | LOX IMVI melanoma 101% | SK-MEL-28 melanoma 101%

O=c1[nH]c(O)c(/C=C2/C=Nc3ccccc32)[nH]1
inactive: HCT-15 colon 81.2% | HT29 colon 95.3% | SNB-75 CNS 77.4% | SNB-19 CNS 104% | U251 CNS 103% | PC-3 prostate 83.4% | SK-MEL-5 melanoma 91.2% | UACC-62 melanoma 95.7% | LOX IMVI melanoma 96.6% | SK-MEL-28 melanoma 111%

O=C(O)c1ccnc(Br)c1
inactive: HCT-15 colon 106% | HT29 colon 110% | SNB-75 CNS 89.5% | SNB-19 CNS 103% | U251 CNS 100% | PC-3 prostate 86.1% | SK-MEL-5 melanoma 93.5% | UACC-62 melanoma 106% | LOX IMVI melanoma 107% | SK-MEL-28 melanoma 111%

CN(C)C(=O)Oc1cccc([N+](C)(C)C)c1
inactive: HCT-15 colon 95.6% | HT29 colon 115% | SNB-75 CNS 85.1% | SNB-19 CNS 105% | U251 CNS 97.9% | PC-3 prostate 98.5% | SK-MEL-5 melanoma 94.9% | UACC-62 melanoma 104% | LOX IMVI melanoma 105% | SK-MEL-28 melanoma 108%

CCCCC/C=N/Nc1nc(C)cc(=O)[nH]1
inactive: HCT-15 colon 116% | HT29 colon 105% | SNB-75 CNS 99.2% | SNB-19 CNS 108% | U251 CNS 96.6% | PC-3 prostate 88.7% | SK-MEL-5 melanoma 104% | UACC-62 melanoma 102% | LOX IMVI melanoma 94.3% | SK-MEL-28 melanoma 102%

NNc1ccccc1C(=O)O
inactive: HCT-15 colon 99.1% | HT29 colon 105% | SNB-75 CNS 89.4% | SNB-19 CNS 113% | U251 CNS 107% | PC-3 prostate 99.1% | SK-MEL-5 melanoma 103% | UACC-62 melanoma 107% | LOX IMVI melanoma 101% | SK-MEL-28 melanoma 118%

O=C(O)CCC(=O)OC(C1CO1)C(OC(=O)CCC(=O)O)C1CO1 (stereo not given)
inactive: HCT-15 colon 97.9% | HT29 colon 100% | SNB-75 CNS 94.7% | SNB-19 CNS 111% | U251 CNS 95.7% | PC-3 prostate 96.3% | SK-MEL-5 melanoma 98.8% | UACC-62 melanoma 111% | LOX IMVI melanoma 97.1% | SK-MEL-28 melanoma 110%
